Measured values: PubChem BioAssay (NCI)
Compounds without any hit were thinned out: in the full panel of roughly 83,000, 20% have a hit.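 96-well plates, one dose, 48 hours. Percent growth reported; active if below 10.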 Activity calls are given as the source filed them.

These molecules were tested on OVCAR-4 ovarian (assay: NCI-60 one-dose screen, 48 h (100 = growth as untreated, 0 = no growth, -100 = all killed)). Details: 10 µM unless noted.

Structure (SMILES)	growth
O=C1/C(=C/c2ccc(F)cc2)CN(C(=O)CCN2CCC(=NO)CC2)C/C1=C\c1ccc(F)cc1	-18.7% (active)
CC/C=C\C[C@H](O)C/C=C1/C(=O)C=C[C@@H]1C/C=C\CCCC(N)=O	56.4% (inactive)
CC/C=C\C[C@H](F)C/C=C1/C(=O)C=C[C@@H]1C/C=C\CCCC(=O)OC	24.2% (inactive)
Nc1nc2c(c3ncccc13)C(c1ccc(Cl)c(Cl)c1)Cc1ncccc1-2 (centres undefined)	67.6% (inactive)
Cn1c(=O)c2c(ncn2CC[N+](C)(C)C)n(C)c1=O	105% (inactive)
O=C(O)c1cccc2c1-c1ccccc1C2=O	105% (inactive)
CCOC(=O)C(C#N)C1CCCCC1 (centres undefined)	118% (inactive)
CCCCNP1(NCCCC)=NP(NCCCC)(NCCCC)=NP(NCCCC)(NCCCC)=NP(NCCCC)(NCCCC)=N1	16.9% (inactive)
CC(=O)C1=C(O)C=C2Oc3c(C(=O)/C=C/c4cc(C(F)(F)F)cc(C(F)(F)F)c4)c(O)c(C)c(O)c3[C@]2(C)C1=O	12.5% (inactive)
COc1ccc(OCC(=O)Nc2ccc(-c3nc4ccccc4s3)cc2C)cc1	55% (inactive)
CCCCCCCCCC(=O)Oc1ccc(/C(=C(/C)c2ccccc2)c2ccc(OCCN3CCCC3)cc2)cc1	32.6% (inactive)
COc1cccc(-c2nc3sccn3c2-c2ccnc(NCCCNS(=O)(=O)c3ccc(Cl)cc3)c2)c1	43.1% (inactive)
CC/C=C\C[C@H](O)C/C=C1/C(=O)C=C[C@@H]1C/C=C\CCCC(=O)NC	44.4% (inactive)
COc1cccc(/C=C\C(=O)c2ccccc2)c1	47.4% (inactive)
